Coupling enz: inhibits coupling enzyme system, counter-screen for aldolase hits; coupling enzyme system counterscreen, AmpLite Red fluorescence; activity change, negative = inhibition, % at 58.2 µM, hits read low; 290,000 tested, 0.67% active; in the data active means activity change below about -30%
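Counterscreen lacking aldolase: glyceraldehyde-3-phosphate coupling-enzyme reagent preincubated 10 min at RT with compound (at 57.5 uM final), then substrate/coupling system with AmpLite Red added; fluorescence read at 525/598 nm after 20 min RT.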
ELG1 DNA repair: blocks ELG1-dependent DNA repair in HEK293T cells | HEK293T ELG1-luciferase reporter, luminescence, 16 h; DNA damage induced by 5-fluorouridine | Potency, µM (doses to about 46.1 µM), for the others: top-dose activity change, negative = inhibition, hits mostly inhibitors | 330,000 tested, 2.3% active; further: potency means the concentration at half of the fitted maximal effect; nearly all actives have a fitted effect of over 55% in size
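Reporter activity after DNA damage by 5-fluorouridine is monitored. Compound-treated cells incubate 16 hr at 37 °C, then ONE-Glo is added for 30 min before luminescence reading.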
Gal4-VP16 FLuc: counter-screen for ROR gamma inhibitors: Gal4-VP16 reporter; 310,000 tested, 3.5% active; Potency, µM (titrated, usually from 53.6 µM), for the others: at the top dose activity, negative = inhibition, most hits filed as inhibitors; Drosophila S2 Gal4-VP16 UAS-luciferase, luminescence, 20 h; AID 2546;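 further: Gal4-VP16 expression switched on by copper sulfate through the metallothionein promoter; potency means the concentration at half of the fitted maximal effect; nearly all actives have a fitted effect of over 50% in size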
RORg inh: blocks mouse ROR gamma transcriptional activity | AID 2551 | Drosophila S2 Gal4-RORgamma UAS-luciferase reporter, 20 h | 310,000 tested, 5.4% active | Potency, µM (highest dose often 53.6 µM), for inactives: top-dose activity change, negative = inhibition, most hits filed as inhibitors | P51450; further: potency means the concentration at half of the fitted maximal effect; nearly all actives have a fitted effect of over 60% in size
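ROR gamma transcriptional activity was tracked as Gal4-UAS luciferase output in stably transfected Drosophila Schneider cells, with compound added 1 hr before 700 uM copper sulfate induction and a 20 hr ambient-temperature incubation.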
TSHR antag: antagonists of human thyroid stimulating hormone receptor | TSHR-expressing cells, TSH-stimulated cAMP HTRF, 2 h; active compounds read low | 330,000 tested, 0.2% active | P16473 | activity change, negative = inhibition, % at 11.5 µM;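 active means activity change below a set negative limit, meaning inhibition stronger than a set level, cut at about -70% in these data; inconclusive means activity change between two set negative limits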
Target sequence (P16473 whole entry, looked up): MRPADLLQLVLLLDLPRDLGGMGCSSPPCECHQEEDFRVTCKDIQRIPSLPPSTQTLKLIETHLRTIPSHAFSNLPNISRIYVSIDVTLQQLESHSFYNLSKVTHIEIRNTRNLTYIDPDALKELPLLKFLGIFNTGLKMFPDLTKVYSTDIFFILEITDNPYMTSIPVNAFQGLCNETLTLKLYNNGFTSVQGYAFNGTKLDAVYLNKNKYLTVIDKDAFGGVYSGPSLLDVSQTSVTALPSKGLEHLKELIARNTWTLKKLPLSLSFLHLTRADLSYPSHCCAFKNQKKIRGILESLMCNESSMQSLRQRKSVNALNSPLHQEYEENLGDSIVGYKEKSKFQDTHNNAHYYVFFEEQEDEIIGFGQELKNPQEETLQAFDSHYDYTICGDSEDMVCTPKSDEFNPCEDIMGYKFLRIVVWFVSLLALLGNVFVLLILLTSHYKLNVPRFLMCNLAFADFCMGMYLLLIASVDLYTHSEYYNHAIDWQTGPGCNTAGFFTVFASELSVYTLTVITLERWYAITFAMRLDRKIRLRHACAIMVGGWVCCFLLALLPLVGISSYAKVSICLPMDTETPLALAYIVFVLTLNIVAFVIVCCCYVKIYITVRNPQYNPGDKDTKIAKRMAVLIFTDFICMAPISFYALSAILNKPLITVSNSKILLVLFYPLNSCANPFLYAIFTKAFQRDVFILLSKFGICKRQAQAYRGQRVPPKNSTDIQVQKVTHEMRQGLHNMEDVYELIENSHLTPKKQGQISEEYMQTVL
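Cell-based HTRF cAMP assay; TSHR cells + compound, TSH EC80 (4nM final), 2 h, 37 deg C. Lysis with anti-cAMP cryptate and cAMP-d2, 30 min RT, read 665/620 nm.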
* = called active by the depositor; ? = inconclusive; / = not tested or not shown; ! = not active in a repeat; [ ] = dose if it differs, or a comment. Sampled rows, rich in hits. Any-hit rate of the full collection: about 8%. Unless noted, the call rests on the fitted dose curve; in most records, active means well fitted curve in the direction sought with a large enough effect; inconclusive means small, poorly fitted or top-dose-only effect, or another doubt; inactive means no such curve, though single readings can be large; an effect the other way counts as inactive or inconclusive. On the % scale 0 is the no-effect control and ±100 the full control effect.

SMILES	Coupling enz	ELG1 DNA repair	Gal4-VP16 FLuc	RORg inh	TSHR antag
NS(=O)(=O)c1ccc(NC(=S)Nc2ccc(OCc3ccccc3)cc2)cc1	1.2	?	-1.7%	-18.6%	2.0
CCOC(=O)c1c(-c2ccccc2)csc1NC(=O)CSc1ccccc1	-1.9	-0.7%	?	6.0%	10.1
CC(C)[C@H](NC(=O)c1ccc(Br)cc1)C(=O)NC1CCCCC1	/	?	/	/	-1.5
COc1cc2c(cc1NC(=S)Nc1cccc3ccccc13)oc1ccccc12	-9.6	0.0%	11.2µM*	10µM*	4.4
COCCCNC(=O)CSc1nc2cc3c(cc2c(=O)n1CCCC(=O)NCc1ccc(OC)cc1)OCO3	2.7	-6.4%	-4.8%	14.5%	-4.3
C=CCNc1nc(N2CCCCC2)c(C#N)c2c1CN(Cc1ccccc1)CC2	-5.1	23.1µM*	3.7%	?	-11.6
Cc1ccc(OCc2nnc(SCc3nc4ccccc4[nH]3)n2Cc2ccco2)cc1	-0.3	9.2µM*	?	?	-12.2
O=C(CCC(=O)c1ccc(Oc2ccccc2)cc1)Nc1cccc(Cl)c1Cl	1.5	?	-15.5%	-15.7%	5.9
O=C(CN1C(=O)C(=O)N(C2CCCC2)C1=O)NCCc1ccc(Cl)cc1Cl	/	4.7%	/	/	0.0
CCc1cc2c(=O)[nH]c(N3CCCC3)nc2s1	1.9	?	0.1%	19.2%	4.9
COc1ccccc1NC(=O)c1cnc(SCC(=O)NCCc2ccccc2)n(C)c1=O	/	?	/	/	-10.7
Cc1ccc(NC(=O)N2CCCC2C(=O)Nc2ccc3c(c2)OCCO3)cc1 (stereo not drawn)	-0.2	0.0%	-14.8%	4.9%	3.8
O=C1/C(=C\c2c(NCCOCCO)nc3ccccn3c2=O)SC(=S)N1Cc1ccco1	-1.7	-4.6%	?	9.3%[1.91 µM]	-9.1
COCCCNC(=O)Cn1cc(/C=C(\C#N)C(=O)NC2CCCC2)c2ccccc21	0.2	18.7%	18.3%	25.6%	0.0
CCOc1ccccc1-c1cc(-c2n[nH]c(=S)n2CC)c2ccccc2n1	-3.8	?	-15.5%	5.62µM*	-10.8
COc1ccc(S(=O)(=O)Cc2ccc(C(=O)N3CCN(c4cccc(C)c4C)CC3)o2)cc1	0.0	16.4µM*	-13.4%	?	-12.5
CCn1c(=O)cc(OCC(=O)NCc2ccc(C)o2)c2ccccc21	-3.9	?	7.3%	14.1µM*	-0.1
O=C(/C=C\c1ccco1)NC(=S)Nc1ccccc1O	-1.0	?	?	22.4µM*	0.3
Cc1nn(-c2ccccn2)c2c1C(c1ccccc1Cl)C1=C(N2)c2ccccc2C1=O (stereo not drawn)	0.9	20.6µM*	?	2.82µM*	-3.7
COCc1nnc(NC(=O)c2sc3ccccc3c2Cl)s1	0.0	?	?	8.4%	-13.3
C/C(=N\OC(=O)Nc1ccccc1)c1cnn(-c2cc(C(F)(F)F)cc(C)n2)c1C	1.2	2.8%	-7.4%	12.7%	-3.6
COc1cccc(NC(=O)C2CCC(CNC(=O)[C@@H]3Cc4ccccc4CN3)CC2)c1 (stereo partly drawn)	/	5.8%	1.1%	-14.7%	-1.3
CCOc1ccc(CCNC(=O)c2c(C)nn(-c3ccccc3)c2Cl)cc1OCC	/	-0.5%	5.7%	12.9%	-8.0
Cc1[nH]c2ccccc2c1N=Nc1c(C)n(C)n(-c2ccccc2)c1=O	-1.8	13µM*	-6.3%	29.0%	4.0
FC(F)(F)c1ccc(/C=N/NC(=S)NC2CCCCC2)cc1	0.3	-18.5%	4.47µM*	0.631µM*	-18.0
SMILES	Coupling enz	ELG1 DNA repair	Gal4-VP16 FLuc	RORg inh	TSHR antag
Cc1ccnc(NC(=O)Nc2ccc(F)cc2)c1	-3.3	?	-14.1%	?	-4.7
Nc1cc(-c2ccccc2)ccc1O	-4.3	8.2µM*!	?	?	0.0
CN(C(=S)NC(=O)C12CC3CC(CC(C3)C1)C2)c1ccc(O)cc1	/	13.4%	/	/	-23.4
COc1ccc(S(=O)(=O)c2c(N)n(Cc3ccco3)c3nc4ccccc4nc23)cc1	-3.4	?	4.9%	?	-5.5
Cc1cnc(C(=O)O)c[n+]1[O-]	0.6	/	-13.6%	6.6%	/
COc1ccc(NC(=O)c2ccc(=O)[nH]c2)cc1S(=O)(=O)N1CCCCC1	2.2	16.0%	-14.4%	35.1%	0.2
Cc1cnc(CNc2ccnc(-c3cccnc3)n2)cn1	2.0	/	-1.2%	4.3%	/
CCOc1ccc(NCC(=O)N/N=C/C=C/c2ccccc2)cc1	-1.5	3.4%	?	?	0.5
COc1ccc2nc(SCC(=O)N(C)C3CCCCC3)[nH]c2c1	/	18.7%	/	/	-5.6
c1ccc(-c2noc(-c3ccc4ccccc4c3)n2)cc1	-0.4	?	25.1µM*	3.55µM*	-8.3
COC(=O)c1cc(N2C(=O)C3C(C2=O)C2(C)C=CC3(C)O2)ccc1Cl (stereo not drawn)	6.9	-3.6%	5.62µM*	3.55µM*	0.2
CCOc1ccccc1NC(=S)NCc1cccn1C	0.0	-1.9%	20µM*	11.2µM*	4.0
FC(F)(F)c1ccc2c(c1)[nH]c(=S)n2C1CC1	-0.4	7.6%	?	1.41µM*	-1.9
COc1ccc(C(=O)NC(C)c2nc3ccccc3[nH]2)cc1OC (stereo not drawn)	-2.8	-10.2%	-4.2%	-8.5%	-5.9
CC1(c2nnc(-c3ccc(Cl)cc3)o2)CC(c2ccc([N+](=O)[O-])cc2)=NO1 (stereo not drawn)	-0.2	-3.5%	-21.8%	19.3%	3.2
C[C@H](NC(=O)c1[nH]cnc1C(=O)Nc1ccc(Cl)cc1)C(=O)OC(C)(C)C	-4.0	?	1.41µM*	1µM*	-0.6
COc1ccccc1-c1nnc(NC(=O)c2ccc(S(=O)(=O)N(C)CC3CCCO3)cc2)o1 (stereo not drawn)	-2.2	-2.2%	1µM*	0.708µM*	19.9
CC(/C=C/C=C/c1ccccc1)=N\NC(=O)c1cccnc1	0.5	?	3.16µM*	2.82µM*	2.5
Cc1ccc2nc(-c3ccc(NC(=O)COC(=O)c4cncc(Br)c4)cc3)sc2c1	2.2	?	10µM*	1.26µM*	-0.3
Nc1c(-c2ccc(Cl)cc2)cnn1-c1ccccc1	-0.2	?	4.0%	-26.6%	-5.3
CCc1c2c(nc3ccc4c(c13)OCCO4)-c1nc3ccccc3c(=O)n1C2	-4.0	/	12.6µM*	2.51µM*	/
COc1ccc(Nc2cc(C)c3c(O)cccc3n2)cc1	-30.2*	?	-14.0%	1.3%	-2.1
Cc1[nH]n(-c2ccccc2)c(=O)c1C=Nc1ccc(S(=O)(=O)N(C)C)cc1	-0.4	-5.0%	-5.2%	7.1%	0.3
COc1ccc(NC(=O)C2CC(=O)N/C(=N/NC(=O)c3ccc(Cl)cc3)S2)cc1 (stereo not drawn)	7.4	16.2%	-26.5%	1.26µM*	-1.1

Compound activity as filed in PubChem BioAssay.
